Measured values from PubChem BioAssay AID687014 (The Scripps Research Institute Molecular Screening Center, 2013).
The campaign covered roughly 370,000 compounds. About 6,800 (1.8%) were called active. The entries come from a sample that favours actives as a whole. Unmarked numbers belong to inactive results.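 The calls were made as follows: active = activation above a cutoff set at the mean of all screened compounds plus 3 SD (cut at about 10% in these data); inactive = the rest.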

These compounds were tested on Nuclear hormone receptor DAF-12 (Heterodera glycines), GAL4 fusion (assay: hgDAF-12 GAL4 fusion reporter activation – cell-based, luminescence, HEK293, UAS-luciferase, primary screen (AID 687014;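 also: 0% = DMSO wells and 100% = sodium butyrate wells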)). Conditions: HEK293 GAL4-hgDAF12 UAS-luciferase reporter, agonist luminescence; at 6.8 µM; stronger effect = higher value; normalized to butyrate control.

Compound | activation
Cc1cc(C)cc(N(CC(=O)NC2CCCC2)C(=O)CCC(=O)Nc2cc(C)on2)c1 | -1.1%
O=C(COc1cccc(Cl)c1)NCc1ccccc1 | 10.5% (active)
CC(=O)Nc1cccc(-c2csc(Nc3cccc(C)n3)n2)c1 | 16.6% (active)
Cc1occc1C(=O)Nc1cccc(Cn2cccn2)c1 | 0.48%
CCNC(=O)C1(C)CCN(C(=O)c2ccccc2)C1 (configuration not stated) | 2.75%
O=C(Nc1cccc(Cl)c1)OC1CC2CC1[C@H]1CCCCN1[C@H]2Cc1ccccc1 (some centres not stated) | -4.33%
CCCNC(=O)c1c(Cl)cnn1-c1ccc(C)cc1 | 14.5% (active)
O=C(NN=Cc1ccc2c(c1)CCC2)c1ccccc1O | 14.7% (active)
Cn1c(=NC(=O)c2cnccn2)sc2ccccc21 | 9.34%
CC(=O)c1sc(N/N=C/c2ccc(C(C)C)cc2)nc1C | 14.4% (active)
CCC(C)(C)NC(=O)C(c1ccc(O)cc1)N(C(=O)Cn1nnc2ccccc21)c1ccc(NC(C)=O)cc1 (configuration not stated) | -2.76%
COc1ccc(C(=O)CSc2nnc(-c3cnccn3)n2-c2ccc(C)cc2)cc1 | -1.45%
CC(CCN1CCC(C(O)(c2ccccc2)c2ccccc2)CC1)Oc1ccc([N+](=O)[O-])cc1Cl (configuration not stated) | 4%
COC(=O)c1cccc(Cn2ccc3ccc(-c4ccc5ccn(C(=O)C6CCCCC6)c5c4)cc32)c1 | 3.04%
CS(=O)(=O)N(CC(=O)N/N=C/c1ccccn1)c1ccc(Oc2ccccc2)cc1 | 2.64%
CC(OC(=O)Cc1ccc(F)cc1)C(=O)N1CCc2ccccc21 (configuration not stated) | 0.83%
COc1ccc(CCC(=O)OCC(=O)Nc2ccc(C)c(S(=O)(=O)N(C)C)c2)cc1 | -1.79%
N#Cc1ccc(OCCCN2CCC(C(O)(c3ccccc3)c3ccccc3)CC2)c(F)c1 | 0.54%
CCOc1ccc(C(=O)Nc2ccc(CN3CCOCC3)cc2)cc1Cl | -0.68%
CCCC1(C(=O)OCC)NC(c2ccc(N(C)C)cc2)C2C(=O)N(c3ccc4c(c3)OCCO4)C(=O)C21 (configuration not stated) | -2.1%
O=C1CSc2ccc(C(=O)NCc3ccccn3)cc2N1 | 3.35%
CC(C)(C)n1nc(C2CC2)c(Br)c1NC(=O)c1ccccc1F | -1.55%
CCc1ccccc1OCC(=O)Nc1nnc(C2CC2)s1 | -2.07%

Compound | activation
COC(=O)[C@]12C[C@H](CC(=O)NCc3ccc(C)o3)C(=O)N(CCC3=CCCCC3)C1=C[C@H](C(C)(C)C)O[C@@H]2C | 1.5%
CC(=O)C1=C(C)N(Cc2ccc(Cl)cc2)C(=S)NC1c1ccc(F)cc1 (configuration not stated) | 3.22%
Cc1[nH]c2ccccc2c1CC(=O)Nc1ccc(Nc2cccnc2)c(-c2cccc(Cl)c2)c1 | -1.25%
Cc1ccn(-c2cccc(-n3ccc(C)n3)n2)n1 | 18.1% (active)
O=C(C(NS(=O)(=O)c1cccc2nsnc12)c1ccccc1)N1CCN(c2ccccc2)CC1 (configuration not stated) | 0.47%
CC(C)(C)c1nnc(NC(=O)C2c3ccccc3Oc3ccccc32)s1 | 0.43%
C/C(=N/NC(=S)Nc1ccccc1)c1ccc2c(c1)OCO2 | 10.2%
COc1ccc(C(=O)C2CCCN(C(=O)c3cc(C)on3)C2)cc1F (configuration not stated) | -1.33%
Nc1ncnc2c1ncn2[C@@H]1O[C@H](C(=O)N[C@@H](CCc2ccccc2)C(=O)N2CCCN(Cc3cccs3)CC2)[C@@H](O)[C@H]1O | 1.83%
Cc1cc(C)n2ncc(C(=O)Nc3ccc4c(c3)OCCO4)c2n1 | 4.4%
Cc1cc(O)c(NC(=O)c2ccc(C)c([N+](=O)[O-])c2)cc1C | 14.1% (active)
O=C(NCC1COc2ccccc2O1)c1ccc(NC(=O)c2cc(F)ccc2F)cc1 (configuration not stated) | -2.39%
COc1cccc(NC(=O)CN(C)C(=O)CSC(=S)N2CCCC2)c1 | 2.56%
CC(C)Oc1ccc(/C=C(\NC(=O)/C=C/c2ccco2)C(=O)NCCc2nc3ccccc3[nH]2)cc1 | -4.59%
Cc1[nH]nc2c1C(c1ccc(Br)cc1)NC2=O (configuration not stated) | 0.07%
O=C(O)c1ccc2c(c1)C(=O)N(c1ccc(/C=C/C(=O)c3ccccc3)cc1)C2=O | 14.1% (active)
OCCN1CCN(c2ncnc3c2ncn3[C@H]2CN(Cc3ccco3)C[C@@H](CO)O2)CC1 | 0.95%
COc1ccc(/C(N)=N/OC(=O)Oc2ccccc2)cc1 | 1.76%
CC(=O)c1cc(C#N)c(N2CC(C)OC(C)C2)nc1C (configuration not stated) | 0.39%
CC1CCN(C(=S)c2ccc(-c3ccc(Cl)cc3Cl)o2)CC1 | -2.32%
O=C(c1cc(C2CCCCN2S(=O)(=O)c2ccccc2)on1)N1CCOCC1 (configuration not stated) | 1.09%
CN(C)S(=O)(=O)c1cccc(C(=O)N/N=C\c2ccco2)c1 | 3.58%
O=C1CC[C@@]23CCCN2C(=O)CCC[C@H]3[C@H]1Cc1ccccc1 | -4.37%

Compound | activation
C/C(=N/NC(=O)c1ccc(Br)o1)c1ccc(C)o1 | 11.9% (active)
O=Cc1cn(-c2ccccc2)nc1-c1ccccn1 | -0.68%
COc1ccc(C(=O)NNC(=O)c2cnccn2)cc1[N+](=O)[O-] | 2.33%
Nc1ccccc1-c1nc2ccncc2[nH]1 | 3.95%
C[C@@H]1ON(C)[C@H]2C[C@H]3c4cc(N5CCOCC5)ccc4CCN3C[C@@H]12 | -4.54%
CCOc1ccc(-n2c(SCC(=O)Nc3cc(C)c(NC(=O)c4ccccc4)cc3OC)nnc2-c2cccs2)cc1 | 7.81%
N#Cc1ccccc1NC(=O)c1cccc(COc2ccc(Cl)cc2Cl)c1 | 12.7% (active)
CC(=O)c1ccc(OC(=O)N2CCOCC2)cc1 | 1.11%
COC(=O)[C@]12C[C@H](CC(=O)NCc3cccs3)C(=O)N(CCc3ccc(OC)c(OC)c3)C1=C[C@H](C(C)C)O[C@@H]2C1CC1 | 1.93%
Cc1cc(C)c2nc(N3CCC(C(=O)NCCN4CCOCC4)CC3)sc2c1 | 1.84%
Cc1ccc2oc(C(=O)N3CCN(C)C[C@@H]3C(C)C)c(C)c2c1 | 2.43%
O=C(Nc1ncccc1O)c1ccc(S(=O)(=O)N2CCCCCC2)cc1 | 10.7% (active)
CN(C)c1ccnc2sc(C(=O)c3ccccc3)c(N)c12 | 21.3% (active)
COc1ccc(CN2CCCC(C(=O)c3ccc(Cl)cc3)C2)cc1Cn1cncn1 (configuration not stated) | -0.88%
Cc1ccc(NC(=O)C2(N3CCC3=O)CCCCC2)cc1 | -1.36%
CC1CCN(C(=O)COC(=O)c2cc(=O)[nH]c3ccccc23)CC1 | 12.3% (active)
O=C(CSc1nc2c(c(=O)[nH]1)CCCC2)N1CCCCC1 | -4.02%
CC(=O)Nc1ccc(NC(=O)CSc2nnnn2C2CCCCC2)cc1 | 0.66%
CC(C)=CCc1c(O)c(CC=C(C)C)c2occ(-c3ccc(O)cc3)c(=O)c2c1O | 1.09%
CC(=O)c1cccc(NC(=O)Nc2ccc(C)cc2)c1 | 11.1% (active)
CCC(C)(C)C1CCC(=NNC(=O)c2ccc(Br)o2)CC1 (configuration not stated) | 7.56%
CCOC(=O)C1(Cc2ccccc2)CCN(Cc2cn(C(C)=O)c3ccccc23)CC1 | 1.22%
COC(=O)c1sc(NC(=O)COC(=O)C2CCC2)c(C(=O)OC)c1C | 0.97%

Compound | activation
O=C(NCc1ccccc1)[C@H]1CCCN1C(=O)[C@@H]1CCCN1C(=O)c1ccc(Cl)cc1Cl | 5.91%
Cc1nc2ccccc2n1C(=O)N1CCOCC1 | 1.42%
Cc1cc(OCc2cc(C(=O)NCc3cc(C(C)C)no3)no2)cc(C)c1Cl | 15.1% (active)
CSCCNC(=O)c1ccc2nc(Cc3ccccc3F)oc2c1 | 10.5% (active)
O=C(NCc1cccnc1)c1nc(-c2cccs2)no1 | 4.85%
Cc1ccc(SCCSc2ncccn2)cc1 | 17.8% (active)
CS(=O)(=O)N1CCc2cc(C(=O)Nc3ccccc3)ccc21 | 2.16%
CCC(c1ccc(NC(=O)OC(C)(C)C)cc1)c1cc(OC)cc(OC)c1 (configuration not stated) | -1.91%
COC(=O)C1=C(C)N(Cc2ccc(C(F)(F)F)cc2)C(=NCc2ccccc2)NC1c1ccccc1C(F)(F)F (configuration not stated) | 1.9%
Cc1ccc(/C=N/NC(=O)COc2ccccc2-c2ccccc2)cc1 | -6.53%
COCC(=O)N1CCCC(C(=O)c2ccc(C(F)(F)F)cc2)C1 (configuration not stated) | -2.29%
O=C(C=CC(=O)Nc1ccc(F)cc1F)Nc1ccc(F)cc1F | -0.27%
Clc1ccc(C(Cn2ccnc2)OCc2ccsc2Cl)c(Cl)c1 (configuration not stated) | -0.6%
CN(C)S(=O)(=O)c1ccc2oc(SCC(=O)Nc3ccccc3F)nc2c1 | 15.5% (active)
Cc1nn(-c2ccccc2)c2[nH]c(C(F)(F)F)cc(=O)c12 | 0.5%
CCOC(=O)[C@]12CCCCC/C=C\1N(Cc1ccc(OC)cc1)C(=O)[C@H]2CC(=O)N1CCOCC1 | 4.14%
Cc1ccc(-c2nc3ccc(Br)cn3c2Cc2ccccc2C(F)(F)F)cc1 | 12.4% (active)
CC(=O)c1c(Nc2ccccc2)sc(C(=O)c2ccccc2)c1C | 4.88%
Cc1cc(OC(=O)c2ccccc2Cl)ccc1N1C(=O)CCC1=O | 1.41%
Nn1c(SCC(=O)N2c3ccccc3Sc3ccccc32)nnc1-c1n[nH]c2c1CCC2 | -2.62%
Cc1ccc(CSc2nnc(SCC(=O)NN=Cc3cc(Br)ccc3F)s2)cc1 | 6.25%
CN1OC[C@@H]2CN(C(=O)c3ccc(-c4ccccc4)cc3)[C@H](c3ccc(-c4cccc(F)c4)cc3)C[C@@H]21 | 2.92%
Clc1ccccc1-c1cc(COc2ccc3ccccc3c2)no1 | 0%
